Source: PubChem BioAssay (NCATS)
Inconclusive results are not listed. Unmarked numbers belong to inactive results. Calls come from the whole dose curve; as a rule, active = well fitted cell-killing curve with a large enough effect; inconclusive = small, poorly fitted or top-dose-only effect, or effect the other way; inactive = flat fitted curve, though single readings scatter.

These molecules were tested on CASKI (assay: Primary qHTS to identify gynecologic anti-cancer compounds using libraries of approved drugs and bioactive compounds (AID 1345084; note: nearly all actives have a fitted effect of over 55% in size)). Settings: Gynecologic cancer cell panel viability, ATPlite luminescence, 48 h; series mostly up to 57.5 µM; activity change, negative = cytotoxicity: at the top concentration.
Outline: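 Cell viability after 48 h drug treatment, ATPlite luminescence readout; five doses.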
% is set by controls: 0 for no effect and ±100 for the full control effect.

Compound | activity change, negative = cytotoxicity
CC(C)C(=O)O[C@@H]1[C@@H](O)[C@@H](O[C@H]2O[C@H](CO)[C@@H](O)[C@H](O)[C@H]2O)O[C@H](CO)[C@H]1O | -5.4% [at 25.3 µM]
C=C(C(=O)O)[C@@H]1CC=C2CCC[C@H](C)[C@@]2(C)C1 | 1.04%
CC1(C)CC[C@]2(C(=O)O)CC[C@]3(C)C(=CCC4[C@@]5(C)CCC(O[C@@H]6OC[C@H](O)[C@H](O)[C@H]6O[C@@H]6O[C@H](CO)[C@@H](O)[C@H](O)[C@H]6O)[C@@](C)(CO)C5CC[C@]43C)[C@@H]2C1 (some centres not stated) | 7.36% [at 25.3 µM]
CNc1nc(Nc2cnn([C@H]3CCN(C4COC4)C[C@@H]3F)c2Cl)ncc1C(F)(F)F | 8.29%
CCCCNC(=O)[C@@H]1Cc2ccccc2N1C(=O)[C@@H](N)CC | 10.5%
Cc1coc2c1CC1OC1(C)CCC1OC1(C)C2 (configuration not stated) | 5.6%
COC(=O)C1C(CC(C)=O)C=CC(O)C12Oc1cc(C)cc(O)c1C2=O (configuration not stated) | 3.62% [at 38.5 µM]
CCOC(=O)[C@H]1O[C@@H]1C(=O)N[C@@H](CC(C)C)C(=O)NCCC(C)C | 0.404%
C=C1CCC2C(C)(C)C(O)CCC2(C)C1CCC(C)CCOC(=O)CCC(=O)O (configuration not stated) | 12% [at 25.3 µM]
CC1CCC2(C(=O)OC3OC(CO)C(O)C(O)C3O)CCC3(C(=O)O)C(=CCC4C5(C)CCC(OC6OC(C)C(O)C(O)C6O)C(C)(C)C5CCC43C)C2C1C (configuration not stated) | -3.23% [at 25.3 µM]
COC1CC(=O)C23C(=O)NC(CC(C)C)C2C(C)C(C)=CC3/C=C(\C)CCC1O (configuration not stated) | -3.42% [at 25.3 µM]
C[C@@H]1O[C@@H](O[C@H]2[C@H](OC(=O)[C@]34CCC(C)(C)C[C@H]3C3=CCC5[C@@]6(C)C[C@H](O)[C@H](O[C@@H]7O[C@H](CO[C@@H]8OC[C@H](O)[C@H](O)[C@H]8O)[C@@H](O)[C@H](O)[C@H]7O)C(C)(C)C6CC[C@@]5(C)[C@]3(C)C[C@H]4O)OC[C@@H](O)[C@@H]2O)[C@H](O)[C@H](O[C@@H]2OC[C@](O)(CO)[C@H]2O)[C@H]1O[C@@H]1OC[C@H](O)[C@H](O[C@@H]2OC[C@@H](O)[C@H](O)[C@H]2O)[C@H]1O (some centres not stated) | 2.2% [at 6.55 µM]
